Assay outcomes deposited in PubChem by National Center for Advancing Translational Sciences (NCATS).
An excerpt weighted towards active compounds, which were near 3.3% of everything screened.
Sm TGR block = inhibitors of Schistosoma mansoni thioredoxin glutathione reductase. actives 3% (n = 360,000). Potency, µM (highest dose often 114 µM), without a hit: at the highest dose activity change, negative = inhibition, hits mostly inhibitors. purified TGR, DTNB reduction, TNB absorbance 405 nm. AID 485364. Q962Y6; further: nearly all actives have a fitted effect of over 60% in size
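Kinetic colorimetric format: TGR-catalysed, NADPH-driven DTNB reduction monitored via TNB absorbance. Enzyme dispensed at 20 nM; compound exposure 15 min at room temperature before reaction start.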
LmPK inhibitor = blocks Leishmania mexicana pyruvate kinase activity. Q27686. purified LmPK, Kinase-Glo ATP luminescence, 1 h. Potency, µM (doses to about 57.5 µM), inactives show top-dose activity change, negative = inhibition, actives largely listed as inhibitors. actives 0.37% (n = 290,000)
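Purified LmPK (0.1 nM) converted ADP (0.1 mM) to ATP with PEP (0.5 mM) in imidazole buffer pH 7.2 with KCl and MgCl2, 1 h at room temperature. ATP was read by Kinase-Glo luminescence; data normalized to uninhibited and no-enzyme controls.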
FBPA Giardia inh = Giardia lamblia aldolase inhibition | A8B2U2 | purified Giardia FBPA | Potency, µM (titrated, usually from 59.6 µM), for inactives: at the top dose activity, negative = inhibition, actives largely listed as inhibitors | actives 0.71% (n = 290,000) | AID 2451; further: nearly all actives have a fitted effect of over 55% in size
Target sequence (A8B2U2 whole entry, looked up): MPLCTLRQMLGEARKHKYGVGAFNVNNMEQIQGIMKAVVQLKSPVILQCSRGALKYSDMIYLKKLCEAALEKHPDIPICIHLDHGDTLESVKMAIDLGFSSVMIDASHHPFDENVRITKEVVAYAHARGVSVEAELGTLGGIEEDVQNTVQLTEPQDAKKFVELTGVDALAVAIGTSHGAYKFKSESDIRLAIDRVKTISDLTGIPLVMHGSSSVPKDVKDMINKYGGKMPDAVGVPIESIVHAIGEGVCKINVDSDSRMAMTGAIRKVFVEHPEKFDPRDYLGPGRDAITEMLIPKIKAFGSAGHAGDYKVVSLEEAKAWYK
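Giardia FBPA (40 nM reagent) was preincubated 10 min at RT with compound (up to 57.5 uM final), then substrate plus GAPDH/TPI/NAD/arsenate coupling system with diaphorase/resazurin was added; resorufin fluorescence (525/598 nm) was read after 20 min.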
Tb PYK inh = inhibitors of Trypanosoma brucei pyruvate kinase; Q57TT1; TbPYK enzyme, Kinase-Glo Plus ATP luminescence, 45 min; Potency, µM (titrated, usually from 76.8 µM), without a hit: at the top dose activity, negative = inhibition, hits mostly inhibitors; actives 0.12% (n = 410,000); AID 624173; further: nearly all actives have a fitted effect of over 50% in size
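In this concentration-response screen, enzyme-free wells defined baseline while DMSO plates tracked drift. Each reaction combined TbPYK, substrate, compound and 130 uM ADP for 45 min at room temperature. Kinase-Glo Plus luminescence gave the signal.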
RE007 growth inh = less growth of the S. pombe RE007 Vpr strain; S. pombe RE007 Vpr strain, BacTiter-Glo ATP luminescence, 24 h; Potency, µM (series often up to 92.2 µM), for the others: at the top dose activity change, negative = less growth, actives largely listed as inhibitors; actives 0.21% (n = 360,000); active means well fitted falling curve with a large enough effect; inconclusive means small, poorly fitted or top-dose-only effect; inactive means no such curve, though single readings can be large or run the other way; further: nearly all actives have a fitted effect of over 50% in size
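Fission yeast RE007 carrying one integrated HIV-1 vpr copy, seeded at OD 0.01 in PMG+AL medium with 23 nL pinned compound. Grown 24 h at 30 degrees; viability read by BacTiter-Glo luminescence after 5 min.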
* = called active by the depositor; ? = inconclusive; · = not tested or not shown; [ ] = another dose, or the depositor's remark. Unless noted, the call rests on the fitted dose curve; in most records, active means well fitted curve in the direction sought with a large enough effect; inconclusive means small, poorly fitted or top-dose-only effect, or another doubt; inactive means no such curve, though single readings can be large; an effect the other way counts as inactive or inconclusive. On the % scale 0 is the no-effect control and ±100 the full control effect; potency means the concentration at half of the fitted maximal effect.

SMILES	Sm TGR block	LmPK inhibitor	FBPA Giardia inh	Tb PYK inh	RE007 growth inh
CC1CCc2c(sc(NC(=O)C3c4ccccc4Oc4ccccc43)c2C(N)=O)C1 (configuration not stated)	-7%	1%	0%	-12%	10%
CCOc1ccc(CN2CCN(C3CCSCC3)CC2CCO)cc1 (configuration not stated)	?	2%	0%	3%	-30%
CCCCN(C)C(=O)c1ccc(CS(=O)(=O)c2ccccc2C)o1	25µM*	7%	5%	-7%	-18%
CC1CCN(C(=O)CN(CCc2ccccc2)S(C)(=O)=O)CC1	0%	1%	4%	1%	-3%
CN1C2C=C3C(C#N)=C(N)C(C#N)(C#N)C(c4ccc(Br)cc4)C3C1CC2 (configuration not stated)	-23%	2%	?	3%	-11%
COCCCn1c(SCC(=O)n2c(C)c(C)c3ccccc32)nnc1-c1ccoc1C	45µM*	1%	0%	-6%	-7%
Cc1ccc(/C=C/C(=O)c2ccccc(=O)c2O)c(C)c1	14µM*	-2%	?	4%	?
COc1ccc(CNC(=O)C(CC(C)C)NC(=O)c2ccccc2C)cc1 (configuration not stated)	2%	0%	18%	-17%	0%
O=C(N/N=C/c1ccccn1)c1sc2ccccc2c1Cl	4%	4%	5µM*	-2%	?
Oc1c(Cl)cc(Cl)cc1C1=NNC(c2ccc(Cl)cc2)C1 (configuration not stated)	3.2µM*	-1%	7%	1%	1%
O=C1c2ccccc2CC1Sc1nnc(-c2ccccn2)o1 (configuration not stated)	45µM*	-8%	-8%	-22%	10%
COc1ccc(CNC(=O)CN2CCN(S(=O)(=O)c3c(C)c(C)cc(C)c3C)CC2)cc1OC	·	·	·	0%	17%
Cc1ccc(C)c(-n2c(CCC(=O)O)ccc2-c2ccc(Cl)cc2)c1	?	·	·	-12%	·
O=C(O)c1cccc(COc2ccccc2Cl)c1	-4%	14µM*	?	-17%	-10%
Cc1ccc(SC[C@H](Cc2ccccc2)N2CCN(C)CCC2=O)cc1	40µM*	8%	-2%	0%	-17%
O=C(O)C1(C(=O)O)CCCC1	·	·	·	2%	11%
COc1ccc(C(=O)N/C(=C\c2ccco2)C(=O)NCc2ccco2)cc1	45µM*	6%	·	0%	-2%
COc1ccc([C@]23Cc4cc(OC)c(OC)cc4C(O2)c2c(c4ccccc4oc2=O)O3)cc1	4µM*	15%[11.5 µM]	-5%[12.9 µM]	·	·
COc1ccc(N2C(=O)CC(Nc3cccc(C(C)=O)c3)C2=O)cc1OC (configuration not stated)	56µM*	5%	-3%	-4%	14%
O=C(CN1C(=O)c2ccc([N+](=O)[O-])cc2C1=O)Nc1nccs1	·	8%	-10%	-2%	-3%
COc1ccc(NC(=O)/C=C/c2cccc(F)c2)cn1	-1%	-1%	-22%	3%	-21%
CCCCCc1c2c(cc(O)c1C(=O)O)OC(=O)c1c(cc(OC)cc1C(=O)CCCC)O2	40µM*	3%	13%	-9%	1%
COC(CN(C(=O)CCl)C(C(=O)NC1CCCCC1)c1ccc(Cl)cc1)OC (configuration not stated)	22µM*	-2%	1%	3%	-4%
CC1=C/C(=N\OS(=O)(=O)c2ccccc2)C(C)=CC1=O	45µM*	-4%	7.9µM*	4%	35µM*
CCN(CC)CCCN1C(=O)C(=O)/C(=C(/O)c2ccc(Cl)cc2)C1c1ccccn1 (configuration not stated)	-5%	2%	-11%	0%	-4%
SMILES	Sm TGR block	LmPK inhibitor	FBPA Giardia inh	Tb PYK inh	RE007 growth inh
Cc1cc(C(=O)COC(=O)c2cc(O)c3ccccc3c2O)c(C)n1CC1CCCO1 (configuration not stated)	20µM*	-20%	?	?	-16%
O=C1NC(c2cccnc2)Nc2sc3c(c21)CCCC3 (configuration not stated)	45µM*	0%	-21%	-18%	-13%
O=c1ccc(-c2ccc(S(=O)(=O)Nc3cccc(Br)c3)o2)n[nH]1	50µM*	6%	6%	-11%	-8%
CN1C(=O)N(CC(=O)N2CCN(S(=O)(=O)c3ccc(Cl)s3)CC2)C(=O)C12CCCCC2	45µM*	·	·	-3%	13%
Cc1ccccc1NCC(=O)c1ccc(Br)cc1	-15%	-6%	5%	-4%	-19%
O=[N+]([O-])c1ccc(/C=N/Nc2nc(N3CCOCC3)nc(N3CCOCC3)n2)cc1	·	0%	7%	·	·
O=[N+]([O-])c1ccccc1S(=O)(=O)N1CCN(Cc2cc3c(cc2O)OCO3)CC1	0.56µM*	3%	-12%	-13%	-15%
COC(=O)c1c(NC(=O)CCl)sc(C(=O)N2CCOCC2)c1C	32µM*	1%	-3%	4%	10%
Cc1cc(NC(=O)c2ccccc2)sc1C	?	13µM*	4%	3%	?
CC(C)(C)n1nnnc1C(c1ccccc1)N1CCc2ccccc2C1 (configuration not stated)	35µM*	-3%	-20%	-13%	12%
C[C@]12CC[C@@H](O)C[C@@H]1CC[C@@H]1[C@@H]2CC[C@]2(C)C(=O)CC[C@@H]12	9%	8%	3%	-5%	-3%[18.4 µM]
COc1ccc(CCNC(=O)c2noc(C(C)C)c2[N+](=O)[O-])cc1OC	35µM*	-1%	-4%	-10%	-6%
C=CCn1c(NC(=O)c2ccco2)c(S(=O)(=O)c2ccccc2)c2nc3ccccc3nc21	45µM*	6%	?	·	·
O=C(NCCCCCCCCNC(=O)c1cccc2ccccc12)c1cccc2ccccc12	·	·	·	1%	-2%
COc1ccc(-c2ccc(C(c3c(C)[nH][nH]c3=O)c3c(C)[nH][nH]c3=O)o2)c([N+](=O)[O-])c1	28µM*	-7%	6.3µM*	-7%	-9%
CCN(CC)C(=O)c1ccc2c(c1)C1C=CCC1C(C(=O)O)N2 (configuration not stated)	0.45µM*	-28%	?	?	·
Cc1ccc(-c2nc(C)sc2CC(=O)Nc2nnc(C)s2)cc1	0%	-3%	0%	-13%	19%
COc1cc(/C=C(/C#N)c2nc3ccccc3[nH]2)ccc1Oc1ncccc1[N+](=O)[O-]	13%	0%	-5%	-2%	-1%
CCc1ccc(N2CSC3=C(C#N)C(c4cccs4)CC(=O)N3C2)cc1 (configuration not stated)	-27%	-11%	?	?	-8%
c1nc(NCCN2CCOCC2)c2sc3nc(N4CCOCC4)c4c(c3c2n1)CCC4	45µM*	-1%	-13%	0%	-16%
O=C(Nc1ccccc1)c1ccc2c(c1)OCCO2	2%	14µM*	-2%	-17%	0%
COc1ccc(C(C)=O)cc1COC(=O)c1cc(C)nc2ccccc12	3.5µM*	7%	2%	-14%	1%
Cn1c(=O)n(C)c2cc(NC(=O)CCl)ccc21	18µM*	1%	4%	-5%	4%
CCN(CC)S(=O)(=O)c1ccc(N2CCCCC2)c(NC(=O)/C=C/c2ccc(OC)c(OC)c2)c1	-9%	-1%	5%	-9%	3%
O=C1/C(=C/c2cccnc2)CCC/C1=C\c1cccnc1	40µM*	1%	0%	-8%	?
